Assay outcomes (PubChem BioAssay)
pPAFAH inh – inhibitors of human plasma PAF acetylhydrolase (pPAFAH). recombinant pPAFAH, FP-rhodamine probe fluorescence polarization. inhibition, % at 3.39 µM. 330,000 compounds, 1.5% hits;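 active = inhibition above the mean inhibition across the screen plus 3 SD, cut at about 25% in these data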;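 note: inhibitors block binding of the rhodamine activity-based probe so polarization drops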
Target sequence (Q13093 whole entry, looked up): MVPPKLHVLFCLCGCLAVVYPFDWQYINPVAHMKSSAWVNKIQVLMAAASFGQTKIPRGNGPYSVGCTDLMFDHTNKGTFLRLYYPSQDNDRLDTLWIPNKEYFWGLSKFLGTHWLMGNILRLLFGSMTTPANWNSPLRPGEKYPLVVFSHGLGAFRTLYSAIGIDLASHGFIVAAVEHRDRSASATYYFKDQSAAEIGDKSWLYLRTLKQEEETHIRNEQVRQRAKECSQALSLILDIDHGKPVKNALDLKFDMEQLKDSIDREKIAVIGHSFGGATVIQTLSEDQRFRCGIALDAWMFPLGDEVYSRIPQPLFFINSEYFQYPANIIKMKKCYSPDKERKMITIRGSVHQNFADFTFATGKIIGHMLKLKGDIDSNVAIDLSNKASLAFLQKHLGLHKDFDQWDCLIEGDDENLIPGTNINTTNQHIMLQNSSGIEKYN
LYPLA1 counter – counter-screen for PME1 inhibitors: inhibitors of human LYPLA1. O75608. recombinant LYPLA1, FP-Rh probe fluorescence polarization. inhibition, % at 5.9 µM. 320,000 compounds, 0.16% hits. AID 2174;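 active = inhibition above the mean of all tested compounds plus 3 SD, set per campaign, cut at about 14% in these data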;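 note: inhibitors block serine hydrolase probe labeling of LYPLA1 so polarization falls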
Target sequence (O75608 whole entry, looked up): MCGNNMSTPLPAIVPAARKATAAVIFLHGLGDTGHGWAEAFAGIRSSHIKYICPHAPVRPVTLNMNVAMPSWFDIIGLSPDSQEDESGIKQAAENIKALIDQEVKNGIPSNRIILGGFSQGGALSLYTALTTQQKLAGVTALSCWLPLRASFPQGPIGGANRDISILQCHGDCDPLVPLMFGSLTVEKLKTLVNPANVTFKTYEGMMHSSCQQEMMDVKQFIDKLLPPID
PAFAH2 inh – PAFAH2 (human) inhibition | recombinant PAFAH2, FP-rhodamine activity probe, fluorescence polarization | 340,000 compounds, 0.99% hits | AID 492956 | inhibition, % at 3.39 µM;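 active = inhibition above the mean over all tested compounds plus 3 SD, cut at about 30% in these data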;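 note: inhibitors block probe labeling of enzyme so polarization drops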
PAFAH1B2 FP inh – blocks human PAF acetylhydrolase 1b catalytic subunit 2; recombinant PAFAH1B2, FP-rhodamine activity probe, fluorescence polarization; inhibition, % at 3.39 µM; 340,000 compounds, 1.2% hits; AID 492953;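 active = inhibition above the mean of all tested compounds plus 3 SD, cut at about 24% in these data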
LYPLA2 counter – counter-screen for PME1 inhibitors: inhibitors of human LYPLA2; AID 2177; recombinant LYPLA2, FP-Rh probe fluorescence polarization; 320,000 compounds, 0.38% hits; inhibition, % at 5.9 µM;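 active = inhibition above the screen-wide mean plus 3 SD, limit set per campaign, cut at about 26% in these data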
PAFAH1B3 inh – PAFAH1B3 (human) inhibition; recombinant PAFAH1B3, FP-rhodamine probe, fluorescence polarization; inhibition, % at 3.39 µM; 340,000 compounds, 0.28% hits;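 active = inhibition above the screen-wide average of all tested compounds plus 3 SD, cut at about 25% in these data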
LYPLA2 confirm – LYPLA2 (human) inhibition, confirmation counter-screen. shares compounds with LYPLA2 counter. recombinant LYPLA2, FP-Rh probe fluorescence polarization. inhibition, % at 5.9 µM. 1,100 compounds, 72% hits. AID 2232;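 active = mean inhibition across replicates above the hit cutoff set in the primary screen, cut at about 26% in these data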;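 note: blocked labeling of the enzyme by serine hydrolase FP-Rh probe lowers polarization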
LYPLA2 gel ABPP – inhibitors of human LYPLA2 | shares compounds with LYPLA2 counter | rhLYPLA2 in mouse brain proteome, gel ABPP FP-Rh | inhibition, % at 20 µM | 150 compounds, 30% hits;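 active = inhibition of LYPLA2 enzyme probe labeling above about 50%, limit read from the data; inactive = inhibition below that limit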;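 note: loss of FP-Rh probe labeling of the LYPLA2 gel band measured as band density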
pPAFAH confirm – pPAFAH (human) inhibition, confirmed; shares compounds with pPAFAH inh; recombinant pPAFAH, FP-Rh probe fluorescence polarization; inhibition, % at 3.39 µM; 2,300 compounds, 72% hits;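 active = mean inhibition of the triplicate above the hit cutoff set for the earlier primary screen, cut at about 25% in these data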
Numbers stand for hits; – = inactive; · = no result given. A selection: hits, their analogues and other compounds. The true share with any hit is near 2.9%.

SMILES	pPAFAH inh	LYPLA1 counter	PAFAH2 inh	PAFAH1B2 FP inh	LYPLA2 counter	PAFAH1B3 inh	LYPLA2 confirm	others
C=CCc1c(C)nc(SCC(=C)C)[nH]c1=O	–	–	–	–	–	–	·
Cc1onc(-c2ccccc2)c1C(=O)OCc1nnc(-c2ccc([N+](=O)[O-])cc2)o1	–	–	–	–	28	–	28
Cc1cc(=O)oc2c(C)c(OCC(=O)N3CCN(C(=O)C4COc5ccccc5O4)CC3)ccc12 (stereo unspecified)	–	–	–	–	38.3	–	36.5
C=CCc1ccccc1OCC(O)CN1CCN(CCN2C(=O)c3cccc4cccc(c34)C2=O)CC1 (stereo unspecified)	–	–	–	–	26.6	–	36.8
CC(C)Cc1csc(NC(=O)c2ccccc2Cl)c1C(=O)O	–	–	–	–	–	–	·
Nc1nnnn1/N=C/c1ccccc1C(F)(F)F	–	–	–	–	–	–	·
Oc1ccccc1-c1nc2c3ccccc3c3ccccc3c2[nH]1	45.4	–	59.5	26.9	36.2	43.0	–	pPAFAH confirm=27.3
CSCCC(=O)N1CCCC(N2CCN(c3cccc(C(F)(F)F)c3)CC2)C1 (stereo unspecified)	–	–	–	–	53	–	59	LYPLA2 gel ABPP=–
Cc1cc(C)c(NC(=O)CNC(=O)c2ccc3ncsc3c2)c(C)c1	–	·	–	–	·	–	·
Cc1cc2c(NC(=O)Nc3ccccc3)cccc2nn1	–	–	–	–	35.1	–	36.0
O=C(COC(=O)c1ccc(Br)o1)Nc1ncc(Cl)cc1Cl	–	–	–	–	–	–	·
COc1ccc(C(=O)COC(=O)/C=C/c2ccccc2)cc1	–	–	–	–	–	–	·
COc1ccc2c(Cn3cnc4cc([N+](=O)[O-])ccc4c3=O)cc(=O)oc2c1	–	–	–	–	31	–	–
CC(=O)NCCc1ccc(S(=O)(=O)N2CCN(c3nc(-c4ccccc4)c(C)s3)CC2)cc1	–	–	–	–	–	–	·
O=C(Nc1ccc(Oc2ccccc2)cc1)C1CCN(c2c3c(nc4ncnn24)CCC3)CC1	75.5	–	–	–	27.6	–	–	pPAFAH confirm=75.0
O=C(Oc1cccc(N2C(=O)CCC2=O)c1)C1CC(=O)N(c2ccc(F)cc2)C1 (stereo unspecified)	–	–	–	–	–	–	·
N#CCOC(=O)c1sccc1-n1cccc1	–	–	–	–	–	–	·
O=C(c1ccccc1)N1CCOC12CCN(c1ncc(C(F)(F)F)cc1Cl)CC2	–	–	–	–	–	–	·
CN(C)S(=O)(=O)c1ccc(C(=O)NC(=O)CSc2nnnn2C)cc1	–	·	–	–	·	–	·
CC/C(C)=C1\SC(N2CCN(c3cccc(C(F)(F)F)c3)CC2)=NC1=O	–	–	–	–	32.9	–	31.4
Cc1cc(C)n(Cc2ccc(C(=O)N/N=C/c3ccc(-c4ccc([N+](=O)[O-])cc4)o3)o2)n1	52.1	–	37.7	–	27.7	–	27.0	pPAFAH confirm=46.7
O=C(O)c1cccc(-c2ccc(/C=N/Nc3ccc([N+](=O)[O-])cc3)o2)c1	41.7	–	–	–	31.1	–	27.2	pPAFAH confirm=27.9
O=C(c1ccncc1)N1CCCC(N2CCN(c3cccc(C(F)(F)F)c3)CC2)C1 (stereo unspecified)	–	–	–	–	26	–	43
O=C(CSc1nnc(SCc2ccc(Cl)cc2)s1)N/N=C/c1c[nH]c2ccccc12	40.7	–	–	–	45.2	–	58.4	pPAFAH confirm=34.5
CCCCCCCOc1ccc(OC(=O)c2cccnc2)cc1	–	–	–	–	41	–	48
SMILES	pPAFAH inh	LYPLA1 counter	PAFAH2 inh	PAFAH1B2 FP inh	LYPLA2 counter	PAFAH1B3 inh	LYPLA2 confirm	others
Cc1nc([N+](=O)[O-])cn1CC(=O)Nc1ccc([N+](=O)[O-])cc1	–	–	–	–	33	–	41
CCCCC(=O)N/N=C/c1ccc(-c2ccc([N+](=O)[O-])cc2)o1	–	–	–	–	–	–	·
Cc1ccccc1N(C(=O)c1snc(C(N)=O)c1N)C(C(=O)NCC1CCCO1)c1ccc(F)cc1 (stereo unspecified)	–	–	–	–	–	–	·
CC(=O)NC(C)C12CC3CC(CC(C(=O)O)(C3)C1)C2 (stereo unspecified)	–	–	–	–	–	–	·
C/C(=N/NC(=O)CSc1nc2ccccc2s1)c1ccncc1	–	–	–	–	–	–	·
O=C(CN1C(=O)S/C(=C\c2ccc(C(=O)O)cc2)C1=O)Nc1ccccc1	–	–	–	–	58	–	67	LYPLA2 gel ABPP=63
O=C(Nc1ccc(N2CCN(C(=O)c3ccco3)CC2)cc1)c1ccccc1Br	–	–	–	–	34	–	30
CC(c1ccccc1)N1C(=O)c2cccnc2C1=O (stereo unspecified)	–	–	–	–	–	–	·
O=C(C1CCN(c2ncnc3c2nc2n3CCCCC2)CC1)N1CCN(c2ccc(F)cc2)CC1	–	–	–	–	40.2	–	32.0
CCOC(=O)N1CCN(S(=O)(=O)c2ccc3c(c2)CC(C)N3C(C)=O)CC1 (stereo unspecified)	–	–	–	–	–	–	·
Oc1c(C=NCc2ccccc2)sc2ccccc12	–	–	–	–	–	–	·
CC(=O)c1ccc(N2CCN(C(=O)C(=O)c3cn(CC(=O)N4CCCCCC4)c4ccccc34)CC2)cc1	–	–	–	–	–	–	·
CC(C)(C)OC(=O)NC(CCCCNC=O)C(=O)O (stereo unspecified)	–	–	–	–	80.7	–	–
CCc1cc(C(=O)N2CCCC(N3CCN(c4cccc(C(F)(F)F)c4)CC3)C2)n(C)n1 (stereo unspecified)	–	–	–	–	81	–	74	LYPLA2 gel ABPP=–
Cn1c(=O)c2c(ncn2CC(=O)N2CCN(c3ccc([N+](=O)[O-])cc3)CC2)n(C)c1=O	–	–	–	–	40	–	43
COc1cccc(NC(=O)CCC2CCN(C(=O)c3ccc(C(C)=O)s3)CC2)c1	–	–	–	–	27.1	–	32.5
Nc1ccccc1C(=O)NCCCN1CCN(c2cccc(Cl)c2)CC1	–	–	–	–	30.1	–	40.0
